Assay results as given in PubChem BioAssay (EPA / NIEHS).
The source holds several records for some structures; these can differ, active in one and inactive in another. Active and inactive are the calls of the source. The calls were made as follows: active = hit-call score of the fitted dose curve at least 0.9, where 1 is the maximum; inactive = score below 0.9.

Each compound was assayed on Interleukin-8 (IL8), CXCL8 (gene 3576) (assay: BSK_SAg_IL8: BioMAP Diversity Plus: SAg Assay for Interleukin-8 (IL8) Biomarker Activity (AID 2283094)). Conditions: primary human HUVEC with PBMC; actives raise or lower the signal.
In short: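 Human umbilical vein endothelial cells co-cultured with PBMC, stimulated with superantigen; IL-8 measured by ELISA 24 h after chemical dosing. Bidirectional fitting versus DMSO; SRB staining in parallel cultures tracks cytotoxicity.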

SMILES | AC50 | outcome
OCC(F)(F)OC(F)(F)C(F)(F)OC(F)(F)C(F)(F)OC(F)(F)CO | 17.9 µM (active) | inactive
CCCCC(CC)COP(=O)(Oc1ccccc1)Oc1ccccc1 (stereo not given) | 7.9 µM (active) | –
CC(C)(C)c1ccc(O)cc1 | – | inactive
CC(C)(C)c1ccccc1OP(=O)(Oc1ccccc1)Oc1ccccc1 | 20 µM (active) | –
COP(=O)(O)OC | – | inactive
O=C(O)C(F)(OC(F)(F)C(F)(F)C(F)(F)F)C(F)(F)F (stereo not given) | 9.29 µM (active) | inactive
Cc1cccc(N)c1 | – | inactive
ClC(Cl)=C(c1ccc(Cl)cc1)c1ccccc1Cl | 20 µM (active) | –
O=[N+]([O-])c1ccccc1 | – | inactive
Nc1ccc(Cl)cc1 | – | inactive
NC(=O)C(F)(F)C(F)(F)F | – | inactive
COP(N)(=S)OC | – | inactive
CCCCN(CCCC)N=O | – | inactive
N#Cc1cc([N+](=O)[O-])ccc1N | – | inactive
CCOP(=S)(OCC)SCn1nnc2ccccc2c1=O | – | inactive
CCN(CC)c1ccccc1 | – | inactive
O=C(O)C(Cl)Cl | – | inactive
O=C(O)C(F)(F)OC(F)(F)C(F)(F)OC(F)(F)F | – | inactive
[N-]=[N+]=[N-] | – | inactive
O=C(O)C(F)(F)C(F)(F)C(=O)O | – | inactive
O=C(O)C(F)(F)OC(F)(F)C(F)(F)OC(F)(F)C(=O)O | – | inactive
OCC1CO1 (stereo not given) | – | inactive
Nc1cc2c3c(c1)C(c1ccccc1)=N[C@@H](NC(=O)c1cccnc1)C(=O)N3CC2 | – | inactive
Nc1ccc([N+](=O)[O-])cc1Cl | – | inactive
c1ccc2c(c1)sc1ccccc12 | – | inactive
CCCCC(CC)COC(=O)c1c(Br)c(Br)c(Br)c(Br)c1C(=O)OCC(CC)CCCC (stereo not given) | – | inactive
CCOP(=S)(OCC)SCSc1ccc(Cl)cc1 | 20 µM (active) | –
COP(=O)(CCC(=O)NCO)OC | – | inactive
